Screening results (PubChem)
VDR inh = inhibitors of human vitamin D receptor. VDR-SRC2-3 peptide fluorescence polarization, 2 h. Potency, µM, inactives show max response, negative = inhibition, actives largely listed as inhibitors. 400,000 compounds, 0.93% hits. AID 504847
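Measured by FP: displacement of SRC2-3 coactivator peptide from VDR by library compounds, following a two-hour ambient incubation.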
TDP1 inh = inhibitors of human tyrosyl-DNA phosphodiesterase TDP1. recombinant TDP1, AlphaScreen DNA substrate cleavage. 350,000 compounds, 0.28% hits. Potency, µM (titrated, usually from 130 µM), without a hit: at the highest dose activity change, negative = inhibition, most hits filed as inhibitors. AID 485290. Q9NUW8; note: nearly all actives have a fitted effect of over 40% in size
Target sequence (Q9NUW8 whole entry, looked up): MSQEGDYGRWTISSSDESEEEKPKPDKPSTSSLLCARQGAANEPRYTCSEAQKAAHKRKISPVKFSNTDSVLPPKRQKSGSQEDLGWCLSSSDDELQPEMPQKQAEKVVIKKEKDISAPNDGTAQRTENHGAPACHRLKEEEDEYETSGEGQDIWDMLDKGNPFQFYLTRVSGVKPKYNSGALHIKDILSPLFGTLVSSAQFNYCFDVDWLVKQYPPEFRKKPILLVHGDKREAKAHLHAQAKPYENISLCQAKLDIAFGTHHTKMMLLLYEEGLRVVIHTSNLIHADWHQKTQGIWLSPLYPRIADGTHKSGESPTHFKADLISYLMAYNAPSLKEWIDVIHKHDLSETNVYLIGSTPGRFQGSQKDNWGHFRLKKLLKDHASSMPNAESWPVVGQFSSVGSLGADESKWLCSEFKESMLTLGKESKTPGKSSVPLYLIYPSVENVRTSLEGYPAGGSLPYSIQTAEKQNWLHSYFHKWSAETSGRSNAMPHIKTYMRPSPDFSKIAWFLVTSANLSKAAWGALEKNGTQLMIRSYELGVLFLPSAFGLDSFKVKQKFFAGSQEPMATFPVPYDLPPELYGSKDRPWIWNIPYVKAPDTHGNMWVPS
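Steps: enzyme plus compound, 15 min RT; add biotin/phosphotyrosine-FITC oligonucleotide (15 nM final), react 5 min; add donor/acceptor beads (10 ug/ml final), 10 min; read AlphaScreen. Tdp1 at 1 nM final.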
GCN5L2 inh = inhibitors of human GCN5L2 histone acetyltransferase; GCN5L2 HAT assay, ThioGlo1 CoA-SH fluorescence; 390,000 compounds, 0.21% hits; AID 504327; Potency, µM (series often up to 58.9 µM), for inactives: at the top dose activity change, negative = inhibition, actives largely listed as inhibitors
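ThioGlo1-coupled HAT assay: 20nM GCN5L2, 70uM acetyl-CoA, 75uM H3(1-25) peptide, pH 7.5. Fluorescence read at 340/540nm at start and after 20 min at room temperature.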
DT40 TDP1 no CPT = qHTS for Inhibitors of human tyrosyl-DNA phosphodiesterase 1 (TDP1): qHTS in cells in absence of CPT | DT40 Tdp1-/- hTDP1 cells, no CPT, ATP luminescence, 48 h | Potency, µM (titrated, usually from 46.2 µM), for inactives: top-dose activity change, negative = growth inhibition, hits mostly inhibitors | 420,000 compounds, 15% hits | AID 686978, 2013; note: nearly all actives have a fitted effect of over 55% in size
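Cells were dispensed at 400 per well, compounds added by pin tool, plates incubated ≥48 hr at 37 °C, then CellTiter-Glo added for 30 min at room temperature before luminescence reading. Line: DT40 Tdp1-/- complemented with hTDP1; camptothecin omitted.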
PLK1 PBD inh = inhibitors of human PLK1 polo-box domain binding; Plk1 PBD binding of FITC phosphopeptide, fluorescence polarization; AID 720504; 360,000 compounds, 2.8% hits; P53350; Potency, µM, for the others: max response, negative = inhibition, actives largely listed as inhibitors; note: series mostly up to about 57 µM; nearly all actives have a fitted effect of over 65% in size
TDP1 cell CPT = growth inhibition of DT40 Tdp1-/-;hTDP1 cells with camptothecin (screen for TDP1 inhibitors). 420,000 compounds, 12% hits. Potency, µM (series often up to 46.2 µM), without a hit: top-dose activity change, negative = growth inhibition, most hits filed as inhibitors. chicken DT40 Tdp1-/-;hTDP1 cells + 20 nM CPT, ATP luminescence, 48 h; note: nearly all actives have a fitted effect of over 55% in size
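Chicken DT40 Tdp1-/- cells stably complemented with human TDP1 were seeded at 400 cells/well in medium containing 20 nM camptothecin, exposed to pin-transferred compounds, and grown at 37 °C for at least 48 hr. Viability was read as ATP luminescence.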
Numbers without * were called inactive; ? = inconclusive; . = no result given; [ ] = another dose, or the depositor's remark. This is a sample that favours compounds with a hit; in the whole collection about 18% have one here. Calls come from the whole dose curve; as a rule, active = well fitted curve in the direction sought with a large enough effect; inconclusive = small, poorly fitted or top-dose-only effect, or another doubt; inactive = no such curve, though single readings can be large; an effect the other way counts as inactive or inconclusive. % is set by controls: 0 for no effect and ±100 for the full control effect; potency is the fitted concentration of half-maximal effect.

SMILES	VDR inh	TDP1 inh	GCN5L2 inh	DT40 TDP1 no CPT	PLK1 PBD inh	TDP1 cell CPT
COc1ccccc1CNS(=O)(=O)c1ccc(-n2cccn2)cc1	1%	3%	-6%	?	2%	26µM*
BrC(/C=N/Nc1nc(N2CCOCC2)nc(N2CCOCC2)n1)=C/c1ccccc1	-1%	4%	-14%	21µM*	-5%	16µM*
Cc1cccc(NC(=O)CSc2nc3c([nH]c4ccccc43)c(=O)n2-c2ccc(F)cc2)c1C	6%	2%	0%	?	.	?
OCC1(Cc2ccccc2F)CCCN(Cc2c(F)ccc(F)c2F)C1 (centres undefined)	-4%	.	-10%	-24%	-6%	4%
S=c1[nH]nc(-c2ccccc2)n1/N=C/c1ccc(-c2ccccc2Cl)o1	-1%	0%	-7%	13µM*	-36%	?
CC(C)Cn1c(N)c(C(=O)COC(=O)CC23CC4CC(CC(C4)C2)C3)c(=O)n(C)c1=O	2%	2%	-4%[0.501 µM]	7.3µM*	4%	7.3µM*
Cc1cccc(OCc2cc(=O)n3c(-c4ccccc4)csc3n2)c1C	10%	9%	-13%	-41%	.	-12%
CC(C)Sc1ncc(Cl)c(C(=O)N(Cc2ccc(F)cc2)C2CCS(=O)(=O)C2)n1 (centres undefined)	20%	5%	-5%	23µM*	.	?
Cc1ccc(C)c(OCc2cc(C(=O)N3CCN(c4ccccc4C)CC3C)no2)c1 (centres undefined)	1%	2%	3%	?	-4%	?
O=c1cc(-c2ccc(O)cc2)oc2c(O)c(O)c(O)c(O)c12	-28%	.	0%	?	-25%	23µM*
COc1cc2cc(C(=O)Nc3ccccc3)c(N)nc2cc1OC	-19%	0%	-18%	21µM*	24µM*	?
CC(=O)N1CCc2c(sc3c2c(=O)n(-c2ccccc2Cl)c(=O)n3C)C1	14%	0%	-2%	18%	.	12%
Cc1ccc(-c2csc3nc[nH]c(=S)c23)cc1	-22%	-4%	-3%	5.2µM*	-11%	3.3µM*
C=CS(=O)(=O)N(Cc1ccccc1)[C@H](CO)CC(C)C	2%	.	.	11µM*	-5%	10µM*
CCCN(C(=O)Cn1nc(Cc2ccncc2)c2ccccc2c1=O)c1ccccc1C	-5%	1%	1%	?	.	?
Cc1cc(/C=C2\Cc3ccccc3C2=O)c(C)n1-c1ccccc1	-8%	5%	-5%	13µM*	-20%	?
CCc1ccc(NC(=O)c2nc(SCc3ccccc3F)ncc2Cl)cc1	.	.	.	-29%	.	-30%
CCOc1ccc(-c2c(C)nn3c(C)c(C(=O)Nc4ccccc4C(=O)OC)cnc23)cc1OCC	5%	8%	2%	-17%	.	?
CCN(CC)S(=O)(=O)c1cccc(NC(=O)CCSc2ccc(Cl)cc2)c1	14%	8%	-6%	21µM*	-1%	16µM*
Cc1ccc2nc(-c3cccc(SC4CCCCC4)c3)c(NCc3ccccc3)n2c1	-13%	1%	-11%	18µM*	-12%	26µM*
Cc1ccc(C)c(S(=O)(=O)Nc2ccc(O)c(C(=O)O)c2)c1	?	-5%	1%	7%	30µM*	-3%
COC(=O)c1ccc(C(NC(=O)OCc2ccccc2)/C(I)=C/[C@@H](C)C(=O)NCc2ccncc2)cc1 (some centres undefined)	.	14%	.	.	.	.
O=C(CSc1ccc2ccccc2c1)Nc1ccncc1	6%	4%	-4%	15µM*	-9%	?
COC(=O)[C@@]12C[C@@H](CC(=O)N3CCSCC3)C(=O)N(Cc3ccco3)C1=CCC(C)(C)C2	.	.	.	?	-12%	-1%
COc1ccc(-c2nc(S(=O)(=O)c3ccc(Cl)cc3)c(NCc3ccccc3)o2)cc1	-7%	.	-18%	?	.	16µM*
SMILES	VDR inh	TDP1 inh	GCN5L2 inh	DT40 TDP1 no CPT	PLK1 PBD inh	TDP1 cell CPT
CCCC/C=C/[C@H](c1ccccc1)[C@H](CO)Cc1ccccc1	5%	-13%	.	.	.	.
CCN(C(=O)CSc1nc2cc(S(=O)(=O)N(CC)CC)ccc2o1)C1CCS(=O)(=O)C1 (centres undefined)	?	-10%	-4%	8%	21µM*	2%
Cc1cc(NC(=O)CCC(=O)N(CC2CCCO2)C(C(=O)NC2CCCC2)c2cccnc2)no1 (centres undefined)	-17%	2%	-6%	-25%	27µM*	?
COc1cc2c(C(=O)N(C)c3cccc(C(F)(F)F)c3)cn(CC(C)C)c(=O)c2cc1OC	-8%	6%	-7%	18µM*	.	13µM*
CCOc1ccc(NC(=O)c2cccc3ccccc23)cc1	-6%	5%	2%	8.2µM*	-7%	12µM*
O=[N+]([O-])c1ccc2nc(NS(=O)(=O)c3ccccc3[N+](=O)[O-])sc2c1	-11%	4%[0.0935 µM]	-1%	-16%	?	-5%
N#CN1CCC(NS(=O)(=O)c2ccc(F)cc2)C1 (centres undefined)	.	0%	.	.	.	.
CN(C)C(=S)NC(=S)Nc1ccc2ccccc2c1	1%	.	.	?	-11%	?
O=C(CSc1nnc(-c2ccccc2)c(-c2ccccc2)n1)NC1CCCC1	1%	0%	28%	?	.	?
Cc1ncc2c(n1)NC(=O)NC2	9%	.	.	8%	-8%	9%
CN1CC(O)C2=CC(=O)C(=O)C=C21 (centres undefined)	11µM*	?	14µM*	?	.	?
Cn1c(NC(=O)c2ccc(S(=O)(=O)N3CCOCC3)cc2)cc(=O)n(C)c1=O	-4%	3%	5%	2%	-10%	5%
Cc1cc(C(=O)CSc2nnc(-c3ccccc3)o2)c(C)n1CC1COc2ccccc2O1 (centres undefined)	14%	6%	55%	?	-3%	?
CS(=O)(=O)N1CCN(C(=O)c2cc(-c3cccnc3)nc3ccc(Br)cc23)CC1	11%	0%	-4%	9.2µM*	-23%	-4%
Cc1ccc(-c2ccc(=O)n(CC(=O)NC(C)c3ccccc3)n2)cc1 (centres undefined)	6%	3%	-12%	-6%	.	-29%
